According to PubChem BioAssay AID651692 (Broad Institute, 2012):
Results with a measured potency or affinity are listed apart. Calls of active or inactive are those of the source.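 How the source made its calls: active means fitted half-maximal concentration for loss of cell signal no higher than twice the top valid tested concentration; inconclusive means flat curve at 30 to 70% inhibition, or poor fit; inactive means flat within 30%, signal rise, or potency above limit.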

Assay: MDA-MB-231 cell growth inhibition, dose response, cytotoxicity control for RAD54 inhibitor project, CellTiter-Glo luminescence, cherry-pick (AID 651692);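 further: more negative values mean stronger loss of viable cell signal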
Details: MDA-MB-231 viability, 24 h; series mostly up to 26 µM

SMILES | outcome
CN(C)CCCNc1nc(-c2ccc(Cl)cc2)nc2ccccc12 | inactive
CCOC(=O)c1c(C)n(C)c2ccc(OCC(O)CN3CCN(C)CC3)cc12 (centres undefined) | inactive
Cc1cccc(-c2cc(N3CCCN(C)CC3)n3nccc3n2)c1 | inactive
CCN1CCN(c2ccc(Nc3ccnc4ccccc34)cc2)CC1 | inactive
CCN(CC)CCCNc1nc2cc(OC)c(OC)cc2c2nc(-c3ccccc3)nn12 | inactive
Cc1c(C)n(CCN(C)C)c2ccc(C(=O)OCCN(C)C)cc12 | inactive
NCCN1CCN(CCN)CC1 | inactive
CCCCN(CC)CCCNC(=S)Nc1ccc2nc(N3CCN(C)CC3)cc(C)c2c1 | inactive
CCN(CC)CCCNc1nc2ccccc2c2nc(-c3ccncc3)nn12 | inactive
COc1ccc2nc(C)cc(Nc3ccc(N4CCOCC4)cc3)c2c1 | inactive
CN(C)CCNC(=O)c1cc2c(=O)n(C)c3ccccc3c2n1C | inactive
COc1ccc(CCNC(=O)c2cc3c(=O)n4cccc(C)c4nc3n(CCCN3CCOCC3)c2=N)cc1 | inactive
Cc1nc2nc(C)c(C)nc2nc1C | inactive
CC1CCCCN1CCNC(=O)c1cc2c(=O)n(C)c3ccccc3c2n1C (centres undefined) | inactive
COc1cccc2sc3cc(NCC[C@@H]4CCCN4C)ccc3c(=O)c12 | inactive
COCCCNCCC(CCC(C)C)c1ccc2c(c1)OCO2 (centres undefined) | inactive
Cn1c(C(=O)NCCCN2CCOCC2)cc2c(=O)n(C)c3ccccc3c21 | inactive
COc1ccc(CCn2c(=N)c(C(=O)NCC3CCCO3)cc3c(=O)n4cccc(C)c4nc32)cc1OC (centres undefined) | inactive
CCN(CC)CCNc1ccc(CO)c2sc3ccccc3c(=O)c12 | inactive
Clc1ccc2[nH]c3c(NCCCN4CCOCC4)ncnc3c2c1 | inactive

SMILES | outcome
CCN(CC)CCNC(=O)c1cc2c(-c3ccc(Cl)cc3)nn(C)c2s1 | inactive
COc1cccc(-c2nc(N3CCN(Cc4ccccc4)CC3)c3ccccc3n2)c1O | inactive
CCCN(CCC)CCCNC(=S)Nc1ccc2nc(N3CCN(C)CC3)cc(C)c2c1 | inactive
Cc1cc(C)n(-c2nc(NCCN(C)C)c3c4c(sc3n2)COC(C)(C)C4)n1 | inactive
CC1CCCCC1NC(=O)C1Cc2ccccc2CN1S(C)(=O)=O (centres undefined) | inactive
CCCN(CCC)c1nc(-c2ccccn2)nc2ccccc12 | inactive
CCCC(c1nnnn1Cc1ccc(OC)cc1)N1CCN(c2ccccc2)CC1 (centres undefined) | inactive
CC(CCCN1CCCC1)Nc1ccnc2cc(Cl)ccc12 (centres undefined) | inactive
COc1cc2nc(NCCCN3CCN(C)CC3)n3nc(-c4ccccc4)nc3c2cc1OC | inactive
COc1cccc(-c2cc3nc(NCCN4CCCC4)n(C)c(=O)c3s2)c1 | inactive
O=c1c2ccccc2oc2cc(NCCCN3CCOCC3)ccc12 | inactive
CN1CCN(CCNC(=O)c2cc3c(=O)n(C)c4ccccc4c3n2C)CC1 | inactive
Cc1nc2ccccc2c2oc(C(=O)NCCCN3CCC(C)CC3)cc12 | inactive
COc1cc2nc(Nc3ccc(F)cc3)nc(N)c2cc1OC | inactive
Cc1ccc(-c2nc(NCCN(C)C)c3ccccc3n2)cc1 | inactive
CCn1c(=N)c(C(=O)NC)cc2c(=O)n3cccc(C)c3nc21 | inactive
O=c1c2ccccc2oc2ccc(NCCCN3CCOCC3)cc12 | inactive
CCN(CC)CCNC(=S)Nc1ccc2nc(N3CCN(C)CC3)cc(C)c2c1 | inactive
COc1ccc(CCn2c(=N)c(C(=O)NCCN3CCOCC3)cc3c(=O)n4cccc(C)c4nc32)cc1OC | inactive
